Data from the supplement of paper PMC13380429.

Tested on: Vero E6 infected with SARS-CoV-2
Assay: inhibition of SARS-CoV-2 cytopathic effect; higher = more antiviral protection, active = above 15
Conditions: 48 h

Measured: inhibition of SARS-CoV-2 cytopathic effect

Cn1cc(-c2ccc3ncc(Cc4ccc5ncccc5c4)n3n2)cn1
inactive: 1 nM -4.59% | 8.33 nM -2.71% | 100 nM -1.81% | 833.33 nM 2.47% | 10000 nM 3.49%

O=C(COc1ccc(Cl)cc1)N[C@H]1CC[C@H](NC(=O)COc2ccc(Cl)cc2)CC1
inactive: 1 nM -0.57% | 8.33 nM -0.23% | 100 nM 3.35% | 833.33 nM 6.09%
active: 10000 nM 15.7%

FC(F)(F)c1ccc(CNc2ccc(Cc3c[nH]c4ncc(Cl)cc34)cn2)cn1 [pexidartinib]
inactive: 1 nM 0.78% | 8.33 nM 3.65% | 100 nM 0.98% | 833.33 nM 0.96% | 10000 nM 11.6%

N[C@H](C(=O)O)c1cc(O)no1 [ibotenic-acid]
inactive: 1 nM 2.28% | 8.33 nM 1.34% | 100 nM 0.56% | 833.33 nM -0.13% | 10000 nM -0.16%

O=C(NC1CCC1)c1ccc(C#Cc2cccc(F)c2)nc1
inactive: 1 nM 0.19% | 8.33 nM -1.61% | 100 nM -2.31% | 833.33 nM -1.49% | 10000 nM 2.23%

O=S(=O)(c1cccc2c(O)nccc12)N1CCCNCC1 [hydroxyfasudil]
inactive: 1 nM -1.12% | 8.33 nM -1.29% | 100 nM -1.81% | 833.33 nM -2.35% | 10000 nM -0.71%

Cn1cc(/C=C2\C(=O)Nc3cccnc32)c2ccccc21
inactive: 1 nM -2.16% | 8.33 nM -2.36% | 100 nM 2.94% | 833.33 nM 0.64% | 10000 nM 4.71%

COc1ccc(S(=O)(=O)Nc2cc(Cl)cc(Cl)c2OC)cc1N1CCNCC1
inactive: 1 nM -1.83% | 8.33 nM 1.03% | 100 nM 1.96% | 833.33 nM 5.17% | 10000 nM -2.32%

C/C(=C\c1csc(C)n1)[C@@H]1C[C@@H]2O[C@]2(C)CCC[C@H](C)[C@H](O)[C@@H](C)C(=O)C(C)(C)[C@@H](O)CC(=O)O1 [epothilone-B]
inactive: 1 nM -1.66% | 8.33 nM -5.81% | 100 nM -4.92% | 833.33 nM -0.91% | 10000 nM -0.53%

CN(C)CCOC(c1ccccc1)c1ccccc1.Cn1c(=O)c2[nH]c(Cl)nc2n(C)c1=O [dimenhydrinate]
inactive: 1 nM 1.11% | 8.33 nM -2% | 100 nM 0.95% | 833.33 nM 0.58% | 10000 nM 0.68%

Cc1[nH]c(/C=C2\C(=O)Nc3ccc(S(=O)(=O)Cc4c(Cl)cccc4Cl)cc32)c(C)c1C(=O)N1CCC[C@@H]1CN1CCCC1
inactive: 1 nM -0.63% | 8.33 nM -2.66% | 100 nM -1.94% | 833.33 nM 1.33%
active: 10000 nM 50.2%

Ic1cncc(OC[C@@H]2CCN2)c1
inactive: 1 nM 0.24% | 8.33 nM -0.44% | 100 nM 0.14% | 833.33 nM 1.07% | 10000 nM -0.56%

Cc1cccc(C)c1NC(=O)CN1CCCC1=O [nefiracetam]
inactive: 1 nM -0.7% | 8.33 nM 0.26% | 100 nM -2.77% | 833.33 nM 1.22% | 10000 nM -6.8%

Nc1nc(=O)n([C@H]2C[C@H](O)[C@@H](CO)O2)cc1F [fdcyd]
inactive: 1 nM 0.4% | 8.33 nM 0.55% | 100 nM -0.04% | 833.33 nM 8.53% | 10000 nM -2.15%

O=C(NNc1ccccc1)c1ccncc1 [plurisin-1]
inactive: 1 nM 0.37% | 8.33 nM 1.32% | 100 nM 1.76% | 833.33 nM -2.79% | 10000 nM -6.02%

CNNCc1ccc(C(=O)NC(C)C)cc1 [procarbazine]
inactive: 1 nM -1.55% | 8.33 nM 4.48% | 100 nM -0.09% | 833.33 nM 2.14% | 10000 nM 0.27%

O=C1C(O)=C([C@H]2CC[C@H](c3ccc(Cl)cc3)CC2)C(=O)c2ccccc21 [atovaquone]
inactive: 1 nM 0.09% | 8.33 nM -1.67% | 100 nM -3.09% | 833.33 nM -1.77% | 10000 nM -9.21%

CC(C)c1ccc(C(=O)c2cccs2)c(SCCCCCCCCN(C)C)n1
active: 10000 nM 68.5%
inactive: 1 nM -1.33% | 8.33 nM 0.45% | 100 nM 2.39% | 833.33 nM 1.71%

Cc1ccc(C(=O)c2ccc(CC(=O)O)n2C)cc1 [tolmetin]
inactive: 1 nM -2.48% | 8.33 nM -1.62% | 100 nM -1.05% | 833.33 nM -0.39% | 10000 nM 0.75%
